# According to PubChem BioAssay (NCI):
# “And” between values parts separate entries of the source, which are not always exact repeats. Equal entries are not always repeated. Compounds without any hit were thinned out: in the full panel of roughly 83,000, 20% have a hit.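 The endpoint reported here, percent growth, reads 100 for growth as untreated, 0 for no net growth and -100 for all cells dead.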 Values without a mark were called inactive. The source made the active and inactive calls. How the source made its calls: active means growth percent below 10; inactive means the rest.
# Assays:
# Assay in all cases: NCI-60 one-dose screen, 48 h (100 = growth as untreated, 0 = no growth, -100 = all killed)
# Conditions in all cases: 10 µM unless noted
# T-47D breast = system: T-47D breast
# BT-549 breast = system: BT-549 breast
# MDA-MB-435 melanoma = system: MDA-MB-435 melanoma
# SW-620 colon = system: SW-620 colon
# MCF7 breast = system: MCF7 breast
# HCT-116 colon = system: HCT-116 colon
# HCC-2998 colon = system: HCC-2998 colon
# KM12 colon = system: KM12 colon
# MDA-MB-468 breast = system: MDA-MB-468 breast
SMILES,growth (T-47D breast),growth (BT-549 breast),growth (MDA-MB-435 melanoma),growth (SW-620 colon),growth (MCF7 breast),growth (HCT-116 colon),growth (HCC-2998 colon),growth (KM12 colon),growth (MDA-MB-468 breast)
COc1cc(C2CC(c3cc(OC)c(OC)c(OC)c3)=Nc3c(N)nc(N)nc3N2)ccc1Oc1nc(Nc2ccc(F)cc2)nc(N(C)C)n1 (configuration not stated),65.8%,74.7%,66.4%,50.7%,23.4%,22.9%,36.8%,42.9%,-22.6% (active)
Nc1cccc(-n2c(COc3ccc(I)cc3)nc3ccccc32)c1,54.6% and 99.2%,92.6% and 99.7%,95.9% and 99.7%,86.3% and 104%,67.9% and 98.9%,76% and 102%,118% and 113%,87.9% and 99.6%,72.2% and 102%
O=C(Nc1nc2ccc([N+](=O)[O-])cc2s1)Nc1ccc(Cl)cc1Cl,20.7%,65.3%,60.3%,75.9%,36%,22.5%,69.4%,60.2%,29.1%
C=CCSc1nnc(-c2c(C)nc3sccn23)o1,79.4%,65.2%,101%,97%,70.8%,94%,110%,101%,5.74% (active)
Cc1ccc(Cl)cc1NC(=O)N/C(N)=N/c1nc2ccccc2s1,32.4%,-7.19% (active),-63.9% (active),1.84% (active),4.25% (active),-51.9% (active),-14.8% (active),-28.7% (active),-30.1% (active)
Cc1nn(-c2ccccc2)c2ncn(CC(=O)N/N=C/c3ccccc3O)c(=O)c12,22.9%,56.5%,64.1%,43.5%,16.3%,18.5%,36.2%,25.8%,10.9%
CC1=C(C(=O)OCc2ccccc2)C(c2ccc(N(C)C)cc2)n2c(nc3ccccc32)N1 (configuration not stated),84.6%,82.8%,29.4%,103%,65.2%,87.7%,90.8%,73.4%,69.8%
c1ccc(CSc2nnc(-c3ccc4nc(-c5ccccc5)[nH]c4c3)o2)cc1,15.4%,35.4%,9.59% (active),10%,1.53% (active),2.99% (active),62%,55%,2.91% (active)
COc1ccc2[nH]c(=O)c(CSc3ccccc3Nc3nccc(-c4ccc5c(c4)OCO5)n3)cc2c1,52%,67.3%,74.5%,106%,68.2%,70%,110%,89.7%,66.5%
O=C(CSc1nnc(-c2ccc(-c3nc4ccccc4[nH]3)cc2)o1)Nc1ccccc1,109%,98.7%,85.6%,19.9%,72.7%,50.8%,92.3%,70.1%,92.9%
COc1ccccc1/C=C/c1cccc(NC(=S)NCCCCN(C)C)c1,-58.7% (active),-60.7% (active),-91.6% (active),5.09% (active),-73.9% (active),-43.4% (active),-94.1% (active),-52.9% (active),-86% (active)
CN(C)c1nc(NCCNS(=O)(=O)c2ccc(C3=Nc4c(N)nc(N)nc4NC(c4ccc(C(F)(F)F)cc4)C3)cc2)nc(N2CCOCC2)n1 (configuration not stated),24.7%,1.02% (active),44.3%,54.7%,21.8%,17.1%,27.3%,47.8%,5.66% (active)
Cc1nn(-c2ccccc2)c2nc(C)n(C(=O)N/N=C/c3cccc([N+](=O)[O-])c3)c(=O)c12,91.4%,155%,96.5%,103%,77.1%,87.5%,113%,100%,73.1%
CC(C)(C)c1ccc(OCc2nc3ccccc3n2-c2cccc(N)c2)cc1,32.3% and 99.1%,73.6% and 115%,70.5% and 102%,77% and 116%,32% and 92.1%,56.8% and 104%,81.9% and 107%,54.5% and 105%,69% and 96.4%
COc1cc(C2CC(c3ccc(F)cc3)=Nc3c(N)nc(N)nc3N2)ccc1Oc1nc(Nc2ccc(F)cc2)nc(N(C)C)n1 (configuration not stated),65.7%,51.3%,47%,31.8%,7.4% (active),6.9% (active),29.1%,44.9%,-17.8% (active)
O=C(NN1C(=O)/C(=C/C=C/c2ccc([N+](=O)[O-])o2)SC1=S)c1ccncc1,-59.4% (active),-91.7% (active),-83.7% (active),-69.6% (active),-53.4% (active),-41.5% (active),-96.2% (active),-94.3% (active),-73.9% (active)
COc1ccc(C(=O)NNC(=O)CSc2nc3sc4c(c3c(=O)n2-c2ccc(Cl)cc2)CCCC4)cc1,72.5%,34.5%,93.4%,88%,63.5%,72.7%,111%,98%,88.3%
O=C(N/N=C/c1ccc(-c2cccc([N+](=O)[O-])c2)s1)c1[nH]c2ccc(Br)cc2c1-c1ccccc1,92.5%,88.4%,98.3%,99%,54.4%,82.9%,107%,109%,103%
Cn1cc(-c2cc(N)n3nc(-c4c[nH]c5ccc(Cl)cc45)cc3n2)c2cccnc21,-65.9% (active),-77.1% (active),-84.2% (active),-72.8% (active),-81.2% (active),-90.7% (active),-98.5% (active),-70.2% (active),-93.7% (active)
COc1c(F)ccc(C(=O)Nc2ccc3nc(NC(=O)C4CCCN(S(=O)(=O)c5ccc(C(C)(C)C)cc5)C4)sc3c2)c1F (configuration not stated),42.5%,60.4%,76.7%,88.5%,41.5%,58.3%,84.8%,68.4%,86.7%
CCC(=O)c1c2c(c3ccc4c5ccccc5ccc4n13)C(=O)c1ccccc1C2=O,87.2%,114%,-89.8% (active),88.5%,54%,92.6%,65.4%,68.9%,88.6%
Nc1ccc(-c2ccc3ncnc(N4CCc5cc(F)c(Cl)cc54)c3c2)cn1,10.7%,-9.19% (active),28%,55.8%,8.53% (active),-52.9% (active),38.2%,35.6%,-78% (active)
O=c1[nH]c2ccccc2cc1COc1ccc(Nc2nccc(-c3ccc(Cl)cc3)n2)cc1,92.2%,99.3%,102%,105%,91.3%,96.4%,116%,99.3%,89.6%
N#Cc1ccc(C(=O)NNC(=O)CSc2nc3sc4c(c3c(=O)n2-c2ccc(Cl)cc2)CCCC4)cc1,58.6%,22.7%,63.7%,60.3%,63%,37.5%,96.1%,91.2%,92%
Cn1ncc2c(N)nc(Oc3ccccc3-c3ccccc3)nc21,31.9%,-1.44% (active),-38.2% (active),25.2%,9.1% (active),15.6%,62.2%,24%,-24.1% (active)
O=C1/C(=C/C=C/c2ccco2)SC(=S)N1CC(=S)C1C=CS(=O)(=O)C1 (configuration not stated),80.2%,88.1%,96.7%,76.9%,27.9%,83.4%,103%,89.4%,-16.5% (active)
COc1cc(-c2ccc3ncnc(N4CCc5ccc(Cl)cc54)c3c2)cnc1Cl,8.82% (active),5.89% (active),32.8%,17.4%,3.58% (active),8.7% (active),28%,33.2%,-16.8% (active)
Cc1ccc2nc(COc3ccc(C(=O)NNC(=O)Nc4ccc(Cl)c(C(F)(F)F)c4)cc3)[nH]c2c1,-24.8% (active),-2.01% (active),8.76% (active),43.4%,53.4%,4.51% (active),70.1%,24.9%,-56.9% (active)
